Source: PubChem BioAssay (Tox21)
A number with no mark means an inactive call. Entries that show only a call come without a potency. Calls of active or inactive are those of the source. The call rests on the fitted dose curve; in most records, active means well fitted curve in the direction sought with a large enough effect in the repeat runs; inconclusive means weak or mixed curves; inactive means flat fitted curve, though single readings scatter.

assay: qHTS assay to test for compound auto fluorescence at 535 nm (green) in HepG2 cells (AID 720675); conditions: green autofluorescence 485/535 nm, 1 h; series mostly up to 91.3 µM; fluorescence, % of fluorescein control: at the top concentration

| Compound | outcome | fluorescence, % of fluorescein control [%] |
| --- | --- | --- |
| Nc1cccc(N)n1 | inactive |  |
| CN=C(NC#N)NCCSCc1nc[nH]c1C | inactive |  |
| NCCNCCNCCN | inactive |  |
| C=C(C)CC(C)(C)C | inactive |  |
| CC(C=O)Cc1ccc(C(C)(C)C)cc1 (centres undefined) | inactive |  |
| COc1ccc2cc3[n+](cc2c1OC)CCc1cc2c(cc1-3)OCO2 | inactive |  |
| Cc1ncc(CO)c(CO)c1O | inactive |  |
| CN1Cc2c(N)cccc2C(c2ccccc2)C1 (centres undefined) | inactive |  |
| CCCCCCCCCCCC(=O)N(C)CC(=O)O | inactive |  |
| CCCOCC(C)O (centres undefined) | inactive |  |
| O=C1CCCCCCCCCCC1 | inactive |  |
| CC[N+](CC)(CC(=O)Nc1c(C)cccc1C)Cc1ccccc1 | inactive |  |
| CC(=O)OC/C=C(\C)CCC=C(C)C | inactive |  |
| C=CC(C)(C)C | inactive |  |
| CC1=CC(=O)CC(C)(C)C1 | inactive |  |
| N#CCC(=O)O | inactive |  |
| NC1CCCCC1N (centres undefined) | inactive |  |
| OCC(O)CS (centres undefined) | inactive |  |
| C=C1C[C@]23C[C@@]1(O)CC[C@H]2[C@@]12C=C[C@H](O)[C@@](C)(C(=O)O1)[C@H]2[C@@H]3C(=O)O | inactive |  |

| Compound | outcome | fluorescence, % of fluorescein control [%] |
| --- | --- | --- |
| OCCOCCOCCOCCOCCO | inactive |  |
| C=CC(=O)NCOCCCC | inactive |  |
| CC(COCC(C)OC(=O)c1ccccc1)OC(=O)c1ccccc1 (centres undefined) | inactive |  |
| CC(CN1c2ccccc2Sc2ccccc21)N(C)C (centres undefined) | inactive |  |
| O=C1O[C@H]([C@H](O)CO)C(O)=C1O | inactive |  |
| OC1CCCCC1 | inactive |  |
| O=c1n(CCCN2CCN(c3cccc(Cl)c3)CC2)nc2ccccn12 | inactive |  |
| CO[Si](CCCNCCN)(OC)OC | inactive |  |
| OCC(CO)(CO)CO | inactive |  |
| C1CCCNCC1 | inactive |  |
| Cc1cccc(C)c1[N+](=O)[O-] | inactive |  |
| COC(=O)/C=C\C(=O)OC |  | 0.0004 |
| CCN(CC)CCNC(=O)c1ccc(N)cc1 | inactive |  |
| COc1cc(NC(=O)CC(C)=O)c(OC)cc1Cl | inactive |  |
| C[n+]1ccn(CCO)c1 | inactive |  |
| Clc1cccc(Cl)c1NC1=NCCN1 | inactive |  |
| O=C(NCC1CCCCN1)c1cc(OCC(F)(F)F)ccc1OCC(F)(F)F (centres undefined) | inactive |  |
| COc1c(Cl)ccc(Cl)c1C(=O)O | inactive |  |
| CS(=O)(=O)c1ccc(Cl)cc1 | inactive |  |

assay: qHTS assay to test for compound auto fluorescence at 460 nm (blue) in HEK293 cells (AID 720678); conditions: blue autofluorescence 405/460 nm; series mostly up to 91.3 µM; fluorescence, % of triamterene: at the top concentration
Outline: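 Blue read-out at excitation 405 nm and emission 460 nm follows overnight compound exposure of HEK293 cells at 37C in 5% CO2. Activity is given as auto fluorescence equivalency to triamterene.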

| Compound | fluorescence, % of triamterene [%] | Potency |
| --- | --- | --- |
| Nc1cccc(N)n1 | 6.85 |  |
| CN=C(NC#N)NCCSCc1nc[nH]c1C |  | inactive |
| NCCNCCNCCN |  | inactive |
| C=C(C)CC(C)(C)C |  | inactive |
| CC(C=O)Cc1ccc(C(C)(C)C)cc1 (centres undefined) |  | inactive |
| COc1ccc2cc3[n+](cc2c1OC)CCc1cc2c(cc1-3)OCO2 |  | inactive |
| Cc1ncc(CO)c(CO)c1O |  | inactive |
| CN1Cc2c(N)cccc2C(c2ccccc2)C1 (centres undefined) |  | inactive |
| CCCCCCCCCCCC(=O)N(C)CC(=O)O |  | inactive |
| CCCOCC(C)O (centres undefined) |  | inactive |
| O=C1CCCCCCCCCCC1 |  | inactive |
| CC[N+](CC)(CC(=O)Nc1c(C)cccc1C)Cc1ccccc1 |  | inactive |
| CC(=O)OC/C=C(\C)CCC=C(C)C |  | inactive |
| C=CC(C)(C)C |  | inactive |
| CC1=CC(=O)CC(C)(C)C1 |  | inactive |
| N#CCC(=O)O |  | inactive |
| NC1CCCCC1N (centres undefined) |  | inactive |
| OCC(O)CS (centres undefined) |  | inactive |
| C=C1C[C@]23C[C@@]1(O)CC[C@H]2[C@@]12C=C[C@H](O)[C@@](C)(C(=O)O1)[C@H]2[C@@H]3C(=O)O |  | inactive |

| Compound | fluorescence, % of triamterene [%] | Potency |
| --- | --- | --- |
| OCCOCCOCCOCCOCCO |  | inactive |
| C=CC(=O)NCOCCCC |  | inactive |
| CC(COCC(C)OC(=O)c1ccccc1)OC(=O)c1ccccc1 (centres undefined) |  | inactive |
| CC(CN1c2ccccc2Sc2ccccc21)N(C)C (centres undefined) |  | inactive |
| O=C1O[C@H]([C@H](O)CO)C(O)=C1O |  | inactive |
| OC1CCCCC1 |  | inactive |
| O=c1n(CCCN2CCN(c3cccc(Cl)c3)CC2)nc2ccccn12 |  | inactive |
| CO[Si](CCCNCCN)(OC)OC |  | inactive |
| OCC(CO)(CO)CO |  | inactive |
| C1CCCNCC1 |  | inactive |
| Cc1cccc(C)c1[N+](=O)[O-] |  | inactive |
| COC(=O)/C=C\C(=O)OC | -0.21 |  |
| CCN(CC)CCNC(=O)c1ccc(N)cc1 |  | inactive |
| COc1cc(NC(=O)CC(C)=O)c(OC)cc1Cl |  | inactive |
| C[n+]1ccn(CCO)c1 |  | inactive |
| Clc1cccc(Cl)c1NC1=NCCN1 |  | inactive |
| O=C(NCC1CCCCN1)c1cc(OCC(F)(F)F)ccc1OCC(F)(F)F (centres undefined) |  | inactive |
| COc1c(Cl)ccc(Cl)c1C(=O)O |  | inactive |
| CS(=O)(=O)c1ccc(Cl)cc1 |  | inactive |

assay: qHTS assay to test for compound auto fluorescence at 590 nm (red) in HEK293 cells (AID 720679); conditions: red autofluorescence 540/590 nm; series mostly up to 91.3 µM; fluorescence, % of fluorescent control: at the top concentration
Outline: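 Red channel, Ex/Em 540/590nm; signal expressed as equivalency to Rose Bengal sodium. HEK293, 2,000 cells/well, 10% dialyzed FBS; 23 nL compound pinned after 4-5 hr attachment; overnight 37C/5% CO2 before reading.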

| Compound | outcome | fluorescence, % of fluorescent control [%] |
| --- | --- | --- |
| Nc1cccc(N)n1 | inactive |  |
| CN=C(NC#N)NCCSCc1nc[nH]c1C | inactive |  |
| NCCNCCNCCN | inactive |  |
| C=C(C)CC(C)(C)C | inactive |  |
| CC(C=O)Cc1ccc(C(C)(C)C)cc1 (centres undefined) | inactive |  |
| COc1ccc2cc3[n+](cc2c1OC)CCc1cc2c(cc1-3)OCO2 | inactive |  |
| Cc1ncc(CO)c(CO)c1O | inactive |  |
| CN1Cc2c(N)cccc2C(c2ccccc2)C1 (centres undefined) | inactive |  |
| CCCCCCCCCCCC(=O)N(C)CC(=O)O | inactive |  |
| CCCOCC(C)O (centres undefined) | inactive |  |
| O=C1CCCCCCCCCCC1 | inactive |  |
| CC[N+](CC)(CC(=O)Nc1c(C)cccc1C)Cc1ccccc1 | inactive |  |
| CC(=O)OC/C=C(\C)CCC=C(C)C | inactive |  |
| C=CC(C)(C)C | inactive |  |
| CC1=CC(=O)CC(C)(C)C1 | inactive |  |
| N#CCC(=O)O | inactive |  |
| NC1CCCCC1N (centres undefined) | inactive |  |
| OCC(O)CS (centres undefined) | inactive |  |
| C=C1C[C@]23C[C@@]1(O)CC[C@H]2[C@@]12C=C[C@H](O)[C@@](C)(C(=O)O1)[C@H]2[C@@H]3C(=O)O | inactive |  |

| Compound | outcome | fluorescence, % of fluorescent control [%] |
| --- | --- | --- |
| OCCOCCOCCOCCOCCO | inactive |  |
| C=CC(=O)NCOCCCC | inactive |  |
| CC(COCC(C)OC(=O)c1ccccc1)OC(=O)c1ccccc1 (centres undefined) | inactive |  |
| CC(CN1c2ccccc2Sc2ccccc21)N(C)C (centres undefined) | inactive |  |
| O=C1O[C@H]([C@H](O)CO)C(O)=C1O | inactive |  |
| OC1CCCCC1 | inactive |  |
| O=c1n(CCCN2CCN(c3cccc(Cl)c3)CC2)nc2ccccn12 | inactive |  |
| CO[Si](CCCNCCN)(OC)OC | inactive |  |
| OCC(CO)(CO)CO | inactive |  |
| C1CCCNCC1 | inactive |  |
| Cc1cccc(C)c1[N+](=O)[O-] | inactive |  |
| COC(=O)/C=C\C(=O)OC |  | -0.135 |
| CCN(CC)CCNC(=O)c1ccc(N)cc1 | inactive |  |
| COc1cc(NC(=O)CC(C)=O)c(OC)cc1Cl | inactive |  |
| C[n+]1ccn(CCO)c1 | inactive |  |
| Clc1cccc(Cl)c1NC1=NCCN1 | inactive |  |
| O=C(NCC1CCCCN1)c1cc(OCC(F)(F)F)ccc1OCC(F)(F)F (centres undefined) | inactive |  |
| COc1c(Cl)ccc(Cl)c1C(=O)O | inactive |  |
| CS(=O)(=O)c1ccc(Cl)cc1 | inactive |  |
